Measurements published in PubChem BioAssay AID1159580 (chemical genetic matrix, 2015).
Where “and” joins values, the source holds several entries; their conditions need not be identical. Identical values can stand only once. The whole screen tested about 5,500 compounds, of which about 2,000 (36%) were called active. Inconclusive results (about 18%) are left out. Rule as the data show it: active = normalized growth mostly below about 0.91 (no sharp cut-off); inconclusive = no clear call, values can overlap the other calls; inactive = mostly above about 0.92. The list shows a part of the results.

Assay: chemical genetic growth profiling, strain panel (AID 1159580);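 also: tested at 20 µM; growth read once vehicle control cultures reached saturation at 30 °C; 1 = growth at the plate median or of vehicle wells; lower values mean less growth of the strain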
Settings: S. cerevisiae deletion strains, growth OD

Measured: normalized growth

CC(=O)O[C@H]1C[C@@H](OC(C)=O)C(C)(C)C2C[C@@H](OC(C)=O)[C@]3(C)C(CC[C@@]4(C)[C@H](c5ccoc5)C(=O)[C@H]5O[C@]543)[C@]21C (stereo partly drawn)
inactive: locus YAL021C, strain ccr4, active compounds read low 0.992 | locus YAL026C, strain drs2, active compounds read low 0.991 | locus YAL030W, strain snc1, active compounds read low 0.99 | locus YBL061C, strain skt5, active compounds read low 1 | locus YBR009C, strain hhf1, active compounds read low 1 | locus YBR021W, strain FUR4, active compounds read low 0.966 | locus YBR023C, strain chs3, active compounds read low 1.01 | locus YBR171W, strain sec66, active compounds read low 1 | locus YBR229C, strain ROT2, active compounds read low 1.01 | locus YBR231C, strain swc5, active compounds read low 1 | locus YBR279W, strain paf1, active compounds read low 1 | locus YCL011C, strain gbp2, active compounds read low 1.01 | locus YCL016C, strain dcc1, active compounds read low 0.998 | locus YCL029C, strain bik1, active compounds read low 1.01 | locus YCL061C, strain MRC1, active compounds read low 0.997 | locus YCL069W, strain vba3, active compounds read low 1 | locus YCR088W, strain abp1, active compounds read low 0.995 | locus YDL005C, strain med2, active compounds read low 0.986 | locus YDL035C, strain GPR1, active compounds read low 0.969 | locus YDL040C, strain nat1, active compounds read low 0.995 | locus YDL074C, strain BRE1, active compounds read low 0.975 | locus YDL101C, strain DUN1, active compounds read low 1.02 | locus YDL134C, strain PPH21, active compounds read low 1.02 | locus YDL185W, strain tfp1, active compounds read low 1.02 | locus YDL192W, strain arf1, active compounds read low 1.01 | locus YDR001C, strain nth1, active compounds read low 0.981 | locus YDR069C, strain doa4, active compounds read low 0.993 | locus YDR101C, strain arx1, active compounds read low 0.994 | locus YDR137W, strain rgp1, active compounds read low 0.935 | locus YDR150W, strain NUM1, active compounds read low 1.02 | locus YDR159W, strain sac3, active compounds read low 1.02 | locus YDR162C, strain NBP2, active compounds read low 0.987 | locus YDR195W, strain ref2 0.985 | locus YDR297W, strain sur2, active compounds read low 0.996 | locus YDR318W, strain mcm21, active compounds read low 1.01 | locus YDR334W, strain swr1, active compounds read low 0.991 | locus YDR335W, strain msn5, active compounds read low 0.994 | locus YDR388W, active compounds read low 1.04 | locus YDR392W, strain spt3, active compounds read low 1.02 | locus YDR502C, strain sam2, active compounds read low 1.02 | locus YEL003W, strain gim4, active compounds read low 1 | locus YEL037C, strain rad23, active compounds read low 1 | locus YEL061C, strain CIN8 (second series), active compounds read low 0.995 | locus YEL061C, strain CIN8, active compounds read low 1.01 | locus YER015W, strain faa2, active compounds read low 1.01 | locus YER016W, strain bim1, active compounds read low 0.997 | locus YER110C, active compounds read low 1.03 | locus YER111C, strain swi4, active compounds read low 1 | locus YER155C, strain BEM2 (second series), active compounds read low 0.998 | locus YER155C, strain BEM2, active compounds read low 1.02 | locus YER167W, strain BCK2, active compounds read low 1.01 | locus YFR010W, strain ubp6, active compounds read low 0.989 | locus YGL078C, strain dbp3, active compounds read low 1 | locus YGL086W, strain mad1, active compounds read low 1.01 | locus YGL167C, strain pmr1, active compounds read low 1 | locus YGL173C, strain kem1, active compounds read low 1.01 | locus YGL227W, strain vid30, active compounds read low 0.996 | locus YGL240W, strain doc1, active compounds read low 1.01 | locus YGL248W, strain PDE1, active compounds read low 1.02 | locus YGL253W, strain hxk2, active compounds read low 1 | locus YGR135W, strain pre9, active compounds read low 1.05 | locus YGR252W, strain gcn5, active compounds read low 0.996 | locus YHR013C, strain ard1, active compounds read low 1.01 | locus YHR027C, strain rpn1, active compounds read low 0.99 | locus YHR030C, strain SLT2, active compounds read low 1.01 and 0.945 | locus YHR079C, strain IRE1 (second series), active compounds read low 1.03 | locus YHR079C, strain IRE1, active compounds read low 0.925 | locus YHR094C, strain hxt1, active compounds read low 1.03 | locus YHR129C, strain ARP1, active compounds read low 1.02 | locus YHR142W, strain chs7, active compounds read low 1 | locus YHR200W, strain rpn10, active compounds read low 1.02 | locus YIL066C, strain RNR3, active compounds read low 0.98 | locus YIL073C, strain SPO22, active compounds read low 1.01 | locus YIL125W, strain kgd1, active compounds read low 1.01 | locus YIR030C, strain dcg1, active compounds read low 1.02 | locus YJL092W, strain hpr5, active compounds read low 1.01 | locus YJL095W, strain BCK1 (second series), active compounds read low 1 | locus YJL095W, strain BCK1, active compounds read low 1.03 and 0.969 | locus YJL115W, strain asf1, active compounds read low 0.987 | locus YJL129C, strain trk1, active compounds read low 0.973 | locus YJL134W, strain LCB3, active compounds read low 1.02 | locus YJL154C, strain vps35, active compounds read low 0.991 | locus YJL164C, strain tpk1, active compounds read low 1 | locus YJL166W, strain qcr8, active compounds read low 1.01 | locus YJL168C, strain set2, active compounds read low 1.04 | locus YJL187C, strain SWE1 (second series), active compounds read low 1.02 | locus YJL187C, strain SWE1, active compounds read low 1 | locus YJR066W, strain TOR1, active compounds read low 0.888 | locus YJR075W, strain HOC1, active compounds read low 1.04 | locus YKL009W, strain mrt4, active compounds read low 0.898 | locus YKL068W, active compounds read low 1.02 | locus YKL085W, strain MDH1 (second series), active compounds read low 1.01 | locus YKL085W, strain MDH1, active compounds read low 1.01 | locus YKL160W, strain elf1, active compounds read low 0.996 | locus YKL190W, strain CNB1, active compounds read low 1.01 | locus YKR001C, strain vps1, active compounds read low 0.993 | locus YKR026C, strain gcn3, active compounds read low 0.997 | locus YKR091W, strain srl3, active compounds read low 0.995 | locus YLL001W, strain dnm1, active compounds read low 1 | locus YLL026W, active compounds read low 1 | locus YLL041C, strain sdh2, active compounds read low 0.994 | locus YLR027C, strain aat2, active compounds read low 1.02 | locus YLR039C, strain RIC1, active compounds read low 1.02 | locus YLR058C, strain SHM2, active compounds read low 1.01 | locus YLR102C, strain apc9, active compounds read low 1.02 | locus YLR113W, strain HOG1, active compounds read low 1.03 | locus YLR221C, strain rsa3, active compounds read low 1 | locus YLR258W, strain gsy2, active compounds read low 0.995 | locus YLR262C, strain YPT6 (second series), active compounds read low 0.95 | locus YLR268W, strain sec22, active compounds read low 0.982 | locus YLR320W, strain mms22, active compounds read low 1 | locus YLR330W, strain CHS5, active compounds read low 1.02 | locus YLR342W, strain FKS1, active compounds read low 1.01 | locus YLR357W, strain rsc2, active compounds read low 1.01 | locus YLR370C, strain arc18, active compounds read low 1 | locus YLR371W, strain rom2, active compounds read low 1.03 | locus YLR384C, strain iki3, active compounds read low 0.995 | locus YLR418C, strain cdc73, active compounds read low 1.05 | locus YML016C, strain PPZ1, active compounds read low 1.01 | locus YML032C, strain rad52, active compounds read low 0.995 | locus YML120C, strain ndi1, active compounds read low 1 | locus YML124C, strain tub3, active compounds read low 1.02 | locus YMR058W, strain fet3, active compounds read low 0.99 | locus YMR078C, strain ctf18, active compounds read low 1.01 | locus YMR125W, strain sto1, active compounds read low 0.978 | locus YMR129W, active compounds read low 1 | locus YMR205C, strain PFK2, active compounds read low 1.01 | locus YMR223W, strain ubp8, active compounds read low 1.01 | locus YMR231W, strain pep5, active compounds read low 0.978 | locus YMR307W, strain GAS1, active compounds read low 0.931 | locus YNL067W, strain RPL9B, active compounds read low 1.04 | locus YNL071W, strain lat1, active compounds read low 0.996 | locus YNL128W, strain TEP1, active compounds read low 0.991 | locus YNL153C, strain GIM3, active compounds read low 1.02 | locus YNL183C, strain NPR1, active compounds read low 0.904 | locus YNL209W, strain ssb2, active compounds read low 1 | locus YNL233W, strain BNI4, active compounds read low 0.973 | locus YNL248C, strain rpa49, active compounds read low 0.969 | locus YNL250W, strain rad50, active compounds read low 1.06 | locus YNL271C, strain bni1, active compounds read low 1.01 | locus YNL298W, strain CLA4, active compounds read low 1.01 | locus YNL307C, strain MCK1, active compounds read low 1.02 | locus YNL322C, strain KRE1 (second series), active compounds read low 1.01 | locus YNR049C, strain mso1, active compounds read low 1.01 | locus YNR052C, strain pop2, active compounds read low 1.02 | locus YOL006C, strain TOP1, active compounds read low 0.962 | locus YOL012C, strain htz1 1.21 | locus YOL147C, strain pex11, active compounds read low 1.03 | locus YOR001W, strain rrp6, active compounds read low 0.985 | locus YOR061W, strain CKA2, active compounds read low 0.998 | locus YOR069W, strain VPS5, active compounds read low 1.02 | locus YOR070C, strain gyp1, active compounds read low 1 | locus YOR080W, strain dia2, active compounds read low 1.01 | locus YOR083W, strain WHI5, active compounds read low 0.991 | locus YOR106W, strain vam3, active compounds read low 0.985 | locus YOR136W, strain idh2, active compounds read low 1.01 | locus YOR144C, strain elg1, active compounds read low 1.02 | locus YOR184W, strain ser1, active compounds read low 0.965 | locus YOR231W, strain MKK1, active compounds read low 0.919 | locus YOR265W, strain rbl2, active compounds read low 0.997 | locus YOR270C, strain vph1, active compounds read low 0.875 | locus YOR290C, strain snf2, active compounds read low 1 | locus YOR316C, strain cot1, active compounds read low 1.02 | locus YPL051W, strain arl3, active compounds read low 1.01 | locus YPL078C, strain atp4, active compounds read low 0.991 | locus YPL106C, strain sse1, active compounds read low 1.05 | locus YPL240C, strain hsp82, active compounds read low 0.998 | locus YPL256C, strain CLN2, active compounds read low 0.994 | locus YPR119W, strain clb2, active compounds read low 1.02 | locus YPR141C, strain kar3, active compounds read low 1.03 | locus YPR163C, strain tif3, active compounds read low 1.02 | locus YPR167C, strain met16, active compounds read low 1.01 | strain wtn01, active compounds read low 0.987
